{"source": "paper PMC5700166"}
{"molecular_target": "T1, GST-Aq-NF-kB (Amphimedon queenslandica, UniProt A9Y5G7 2-389)", "T1 sequence": "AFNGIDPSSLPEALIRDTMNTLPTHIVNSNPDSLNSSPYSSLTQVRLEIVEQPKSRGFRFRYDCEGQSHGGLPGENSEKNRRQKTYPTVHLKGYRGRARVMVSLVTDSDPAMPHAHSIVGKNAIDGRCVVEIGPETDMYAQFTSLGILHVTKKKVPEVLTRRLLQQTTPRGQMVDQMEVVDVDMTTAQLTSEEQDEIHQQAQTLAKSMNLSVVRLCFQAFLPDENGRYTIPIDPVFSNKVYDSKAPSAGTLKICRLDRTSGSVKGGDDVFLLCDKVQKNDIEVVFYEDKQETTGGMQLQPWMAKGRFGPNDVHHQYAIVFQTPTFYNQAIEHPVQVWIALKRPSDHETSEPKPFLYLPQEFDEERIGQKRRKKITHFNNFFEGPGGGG", "assay": "protein-binding microarray (PBM); PBM: ~300 nM protein, 6 mM HEPES pH 7.8, 80 mM KCl, 0.5 mM EDTA, 0.5 mM EGTA, 6% glycerol, 35 ng/ul poly-dIdC, 1% milk, 1 h, room temperature; Ap Aiptasia and Nv Nematostella (sea anemones) / Co Capsaspora / Aq Amphimedon (sponge) / Dm Drosophila / Hu human; RHD is the Rel homology domain; high values mean tight binding", "settings": "dsDNA, one strand shown", "units": {"binding signal": "z-score"}}
{"sequence": "CCGATTAACATCAACTGGGAAAATGATGTTAATCGGGTCTTGATTCGCTTGACGCTGCTG", "binding signal": 1.65}
{"sequence": "CCGATTAACATCACCTTGGGAAATGATGTTAATCGGGTCTTGATTCGCTTGACGCTGCTG", "binding signal": 1.62}
{"sequence": "CCGATTAACATCAAATCGGGAAATGATGTTAATCGGGTCTTGATTCGCTTGACGCTGCTG", "binding signal": 1.61}
{"sequence": "CCGATTAACATCAAGCGTTTCCCTGATGTTAATCGGGTCTTGATTCGCTTGACGCTGCTG", "binding signal": 2.82}
{"sequence": "CCGATTAACATCAGACTGGGAAATGATGTTAATCGGGTCTTGATTCGCTTGACGCTGCTG", "binding signal": 1.18}
{"sequence": "CCGATTAACATCAATTTACCCACTGATGTTAATCGGGTCTTGATTCGCTTGACGCTGCTG", "binding signal": 1.45}
{"sequence": "CCGATTAACATCATGCCCGGGAATGATGTTAATCGGGTCTTGATTCGCTTGACGCTGCTG", "binding signal": 2.72}
{"sequence": "CCGATTAACATCAATCGGGAAATTGATGTTAATCGGGTCTTGATTCGCTTGACGCTGCTG", "binding signal": 2.1}
{"sequence": "CCGATTAACATCATGGTGGGAAATGATGTTAATCGGGTCTTGATTCGCTTGACGCTGCTG", "binding signal": 1.9}
{"sequence": "CCGATTAACATCACCTCTTTCCCTGATGTTAATCGGGTCTTGATTCGCTTGACGCTGCTG", "binding signal": 2.52}
{"sequence": "CCGATTAACATCAGACATTCCCATGATGTTAATCGGGTCTTGATTCGCTTGACGCTGCTG", "binding signal": 2.26}
{"sequence": "CCGATTAACATCAGGGGTAGGTTTGATGTTAATCGGGTCTTGATTCGCTTGACGCTGCTG", "binding signal": 2.1}
{"sequence": "CCGATTAACATCATCTGGGAAAATGATGTTAATCGGGTCTTGATTCGCTTGACGCTGCTG", "binding signal": 1.45}
{"sequence": "CCGATTAACATCAGGGAAAGGTATGATGTTAATCGGGTCTTGATTCGCTTGACGCTGCTG", "binding signal": 3.59}
{"sequence": "CCGATTAACATCATGGGGACGACTGATGTTAATCGGGTCTTGATTCGCTTGACGCTGCTG", "binding signal": 2.64}
{"sequence": "CCGATTAACATCATGGAGGGAGGTGATGTTAATCGGGTCTTGATTCGCTTGACGCTGCTG", "binding signal": 1.34}
{"sequence": "CCGATTAACATCAACTTTCCCAGTGATGTTAATCGGGTCTTGATTCGCTTGACGCTGCTG", "binding signal": 3.06}
{"sequence": "CCGATTAACATCACCCACTTCCCTGATGTTAATCGGGTCTTGATTCGCTTGACGCTGCTG", "binding signal": 1.65}
{"sequence": "CCGATTAACATCAGGGACAAAAATGATGTTAATCGGGTCTTGATTCGCTTGACGCTGCTG", "binding signal": 2.39}
{"sequence": "CCGATTAACATCAGGGAATCAGATGATGTTAATCGGGTCTTGATTCGCTTGACGCTGCTG", "binding signal": 1.84}
{"sequence": "CCGATTAACATCATGTTGGGAAATGATGTTAATCGGGTCTTGATTCGCTTGACGCTGCTG", "binding signal": 1.2}
{"sequence": "CCGATTAACATCAACTCGGGAAATGATGTTAATCGGGTCTTGATTCGCTTGACGCTGCTG", "binding signal": 1.73}
{"sequence": "CCGATTAACATCAATTCCCGTACTGATGTTAATCGGGTCTTGATTCGCTTGACGCTGCTG", "binding signal": 2.81}
{"sequence": "CCGATTAACATCAACATGGGAAATGATGTTAATCGGGTCTTGATTCGCTTGACGCTGCTG", "binding signal": 1.66}
{"sequence": "CCGATTAACATCATCAGGGAAAATGATGTTAATCGGGTCTTGATTCGCTTGACGCTGCTG", "binding signal": 2.95}
{"sequence": "CCGATTAACATCAGGTCGGGAAATGATGTTAATCGGGTCTTGATTCGCTTGACGCTGCTG", "binding signal": 1.83}
{"sequence": "CCGATTAACATCAGAGTTTCCCATGATGTTAATCGGGTCTTGATTCGCTTGACGCTGCTG", "binding signal": 3.07}
{"sequence": "CCGATTAACATCAGGGAAAAGGATGATGTTAATCGGGTCTTGATTCGCTTGACGCTGCTG", "binding signal": 2.41}
{"sequence": "CCGATTAACATCAGGGAAAGGAATGATGTTAATCGGGTCTTGATTCGCTTGACGCTGCTG", "binding signal": 2.97}
{"sequence": "CCGATTAACATCAGGGAAAAGAATGATGTTAATCGGGTCTTGATTCGCTTGACGCTGCTG", "binding signal": 3.22}
{"sequence": "CCGATTAACATCATGATGGGAAATGATGTTAATCGGGTCTTGATTCGCTTGACGCTGCTG", "binding signal": 1.64}
{"sequence": "CCGATTAACATCAAATGTGGGAATGATGTTAATCGGGTCTTGATTCGCTTGACGCTGCTG", "binding signal": 2.21}
{"sequence": "CCGATTAACATCAAACAGGGAAATGATGTTAATCGGGTCTTGATTCGCTTGACGCTGCTG", "binding signal": 3.23}
{"sequence": "CCGATTAACATCAAGCCCCCCCCTGATGTTAATCGGGTCTTGATTCGCTTGACGCTGCTG", "binding signal": 4.71}
{"sequence": "CCGATTAACATCACATGGGAAACTGATGTTAATCGGGTCTTGATTCGCTTGACGCTGCTG", "binding signal": 1.58}
{"sequence": "CCGATTAACATCATGGGAAGGTTTGATGTTAATCGGGTCTTGATTCGCTTGACGCTGCTG", "binding signal": 1.66}
{"sequence": "CCGATTAACATCACTTTCCCAAATGATGTTAATCGGGTCTTGATTCGCTTGACGCTGCTG", "binding signal": 1.54}
